Laboratory results taken from PubChem BioAssay (EPA / NIEHS).
Records with an inconclusive call do not appear. The source made the active and inactive calls. How the source made its calls: active means hit-call score of the fitted dose curve at least 0.9, where 1 is the maximum; inconclusive means response in the unintended direction; inactive means score below 0.9.

target: human Dopamine Receptor D2 (DRD2), DRD2 (gene 1813) (UniProt P14416); test: NVS_GPCR_hDRD2s: NovaScreen (NVS) G Protein-Coupled Receptor Assay for human Dopamine Receptor D2 (DRD2) (AID 2283266)
Method: NVS_GPCR_hDRD2s is a biochemical, single-readout assay that uses extracted gene-proteins from CHO in a cell-free assay. Measurements were taken 1.5 hours after chemical dosing in a 96-well plate.NVS_GPCR_hDRD2s is one of one assay component(s) measured or calculated from the NVS_GPCR_hDRD2s assay. It is designed to make measurements of radioligand binding, a form of binding reporter, as detected with scintillation counting signals by Filter-based radiodetection technology.Data from the assay component NVS_GPCR_hDRD2s was analyzed into 1 assay endpoint. This assay endpoint, NVS_GPCR_hDRD2s, was analyzed in the positive analysis fitting direction relative to DMSO as the negative control and baseline of activity. Using a type of binding reporter, loss-of-signal activity can be used to understand changes in the binding as they relate to the gene DRD2. Furthermore, this assay endpoint can be referred to as a primary readout, because the performed assay has only produced 1 assay endpoint. To generalize the intended target to other relatable targets, this assay endpoint is annotated to the gpcr intended target family, where the subfamily is rhodopsin-like receptor.
Binding assays used specific radioligands (tritiated, iodinated) with non-radioactive competitive displacement ligands in agonist or antagonist protocols (as indicated) and various reference compounds and inhibitors to titrate specific binding to receptors and transporters. Most enzyme assays (CYPs, kinases, phosphatases, proteases, HDACs) used recombinant protein and specific substrates (fluorescence mostly, some colorimetric and radioactive) and inhibitors, followed by a biochemical separation of substrate and product. All assays for the biochemical HTS were initially run in duplicate at a single concentration (10 uM for CYP450 assays and 25 uM for all others). […] Each assay was run with positive and negative controls, and concurrent controls on every plate. The follow-up (secondary) screen tested active chemical-pairs in concentration series, as well as a few additional assays not tested in the primary screen, some selected negative inactives, and several cases re-run in the concentration series for confirmatory purposes.

human Dopamine Receptor D2 (DRD2), DRD2 (gene 1813), sequence (P14416 whole entry, looked up): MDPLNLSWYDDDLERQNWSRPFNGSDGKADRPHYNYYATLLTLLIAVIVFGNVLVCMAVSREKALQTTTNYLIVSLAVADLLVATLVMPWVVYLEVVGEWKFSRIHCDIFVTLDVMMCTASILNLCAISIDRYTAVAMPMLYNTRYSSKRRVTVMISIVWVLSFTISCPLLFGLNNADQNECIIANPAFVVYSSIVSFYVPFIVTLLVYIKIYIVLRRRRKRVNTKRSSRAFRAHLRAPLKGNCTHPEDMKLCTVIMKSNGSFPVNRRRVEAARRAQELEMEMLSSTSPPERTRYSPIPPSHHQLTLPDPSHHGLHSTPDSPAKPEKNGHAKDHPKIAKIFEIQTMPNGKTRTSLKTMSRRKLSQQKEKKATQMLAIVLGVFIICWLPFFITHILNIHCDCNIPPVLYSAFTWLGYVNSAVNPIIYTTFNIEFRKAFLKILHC

Compound	AC50	outcome
CCN(CC)C(=O)c1cc(S(=O)(=O)Cc2ccccc2)c(N2CCC(c3ccccc3)CC2)cc1N(CC)CCN(C)C	1.05 µM (active)	
CCCCCCCCOC(=O)c1cc(O)c(O)c(O)c1	25 µM (active)	
CN(C)c1ccc(C(=C2C=CC(=[N+](C)C)C=C2)c2ccc(N(C)C)cc2)cc1	2.02 µM (active)	
COc1ccc2cc(S(=O)(=O)N[C@H](CC(=O)N[C@H](Cc3ccc(CN4[C@H](C)CCC[C@@H]4C)cc3)C(=O)N(C)C(C)C)c3ccc4c(c3)OCO4)ccc2c1		inactive
CCCCCCCCCCCC[N+](C)(C)C	13 µM (active)	
CC/C(=C(/CC)c1ccc(O)cc1)c1ccc(O)cc1	25 µM (active)	
CCCCCCCCN(C)CCCCCCCC		inactive
Cc1cc(F)ccc1-c1cc(N2CC[C@@H](O)[C@H]2CO)ncc1N(C)C(=O)C(C)(C)c1cc(C(F)(F)F)cc(C(F)(F)F)c1	7.16 µM (active)	
O=C1c2ccccc2C(=O)N1CCc1noc(-c2ccc(CN3CCCCCC3)s2)n1	10.1 µM (active)	
CCOC(=O)O[C@H](C)OC(=O)c1ccc2c(c1)cc(C(=O)NC1CCN(C(C)C)CC1)n2Cc1cc(-c2ccc(Cl)s2)on1	3.6 µM (active)	
O=C1CCC(C2CCCCC2)CC1		inactive
CCN(Cc1cccnc1)C(=O)c1cccc(Cl)c1[C@]1(C)C(=O)N(Cc2ccc(OC)cc2OC)c2ccc(Cl)cc21	1.91 µM (active)	
COc1cc(C(=O)NC2CCN(C)CC2)ccc1Nc1ncc2c(n1)N(C1CCCC1)CC(F)(F)C(=O)N2C		inactive
O=C(Nc1ccc(Cl)cc1)Nc1ccc(Cl)c(Cl)c1		inactive
CN(C)C(=O)C1(N2CCCCC2)CCN(CC[C@@]2(c3ccc(Cl)c(Cl)c3)CN(C(=O)c3ccccc3)CCO2)CC1	1.59 µM (active)	
Cc1cc2c(cc1C(F)(F)F)N(C(=O)Nc1ccc(Oc3cccnc3C)nc1)CC2	0.0486 µM (active)	
NCc1cccc(C2CCN(C(=O)c3ccc(C#Cc4ccccc4F)o3)CC2)c1	9.74 µM (active)	
